Where “and” joins values, the source holds several entries; their conditions need not be identical. Equal values may be shown once. A number with no mark means an inactive call. Results filed as inconclusive are left out. Entries that show only a call come without a potency. Calls of active or inactive are those of the source. Unless noted, no rule for the calls is given here.
How the values were obtained:
[1] = qHTS assay for cell viability of the p53RE-bla HCT-116 cell line (AID 743292; active = well fitted cell-killing curve with a large enough effect; also: nearly all actives have a fitted effect of over 55% in size)
Method in brief: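 ATP-based luminescence, 16 h compound exposure at 37 C, p53RE-bla HCT-116 cells at 4,000/well.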

[2] = target: Nuclear receptor subfamily 1 group I member 2 (Rattus norvegicus) (UniProt Q9R1A7); experiment: qHTS assay for small molecule activators of the rat pregnane X receptor (rPXR) signaling pathway (AID 651751); conditions: rPXR reporter cells, luciferase (One-Glo), 24 h
Chain of Nuclear receptor subfamily 1 group I member 2 (Rattus norvegicus) (Q9R1A7 whole entry, looked up): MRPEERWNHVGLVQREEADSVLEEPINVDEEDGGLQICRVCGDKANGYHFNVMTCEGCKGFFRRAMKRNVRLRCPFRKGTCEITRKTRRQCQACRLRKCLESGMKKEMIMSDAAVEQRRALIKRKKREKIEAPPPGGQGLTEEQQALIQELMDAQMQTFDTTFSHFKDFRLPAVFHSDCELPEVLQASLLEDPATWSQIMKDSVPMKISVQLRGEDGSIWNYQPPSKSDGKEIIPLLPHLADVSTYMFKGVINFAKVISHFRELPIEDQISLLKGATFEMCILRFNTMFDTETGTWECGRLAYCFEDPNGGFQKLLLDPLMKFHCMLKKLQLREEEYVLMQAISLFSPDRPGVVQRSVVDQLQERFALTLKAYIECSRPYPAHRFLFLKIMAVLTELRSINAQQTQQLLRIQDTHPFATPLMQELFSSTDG

[3] = qHTS assay for small molecule activators of the human pregnane X receptor (PXR) signaling pathway (AID 720659)

SMILES	Potency [1]	max response [2]	outcome [3]
Nc1cc(Cl)c(N)c(Cl)c1	inactive	-6.29% and -6.62%	inactive
CC(=O)Nc1cccc(N)c1	inactive	-0.641%	inactive
Cc1ccc2nc(-c3ccc(N)cc3)sc2c1S(=O)(=O)O	inactive		
Cc1ccc2cccnc2c1	inactive	-2.67%	
Cc1cc(C2(c3cc(C)c(O)cc3C)OS(=O)(=O)c3ccccc32)c(C)cc1O	inactive	-3.33%	
Cc1cc(C)cc(O)c1	inactive	-0.901%	inactive
C=CCCCCCCC=C	inactive		
CCN(C(=O)N(CC)c1ccccc1)c1ccccc1	inactive	-2.68%	
CCC(C)O (stereo not given)	inactive		
BrC/C=C/CBr	inactive	-0.603%	

Source: PubChem BioAssay (NCATS)
